Screening results deposited in PubChem by National Center for Advancing Translational Sciences (NCATS).
IL-1B inflam inh: inhibitors of inflammasome signaling (IL-1 beta secretion) | THP-1 LPS/ATP IL-1B secretion, AlphaLISA, 16 h; stronger effect = lower value | activity change, % at 57.5 µM | actives 4.7% (n = 360,000) | AID 743279; in the data active means activity change below about -50%; inconclusive means mostly about -30% to -49%
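Secreted IL-1B measured by AlphaLISA bead assay after 16 h compound exposure of THP-1 cells; compounds (final up to 57.5 uM) added 1 h before LPS (250 ng/mL) and ATP (1.25 mM) stimulation; lower signal means less secretion.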
TDP1 inh: inhibitors of human tyrosyl-DNA phosphodiesterase TDP1; Q9NUW8; recombinant TDP1, AlphaScreen DNA substrate cleavage; Potency, µM (doses to about 130 µM), without a hit: at the highest dose activity change, negative = inhibition, most hits filed as inhibitors; actives 0.28% (n = 350,000); AID 485290; further: potency means the concentration at half of the fitted maximal effect; nearly all actives have a fitted effect of over 40% in size
Target sequence (Q9NUW8 whole entry, looked up): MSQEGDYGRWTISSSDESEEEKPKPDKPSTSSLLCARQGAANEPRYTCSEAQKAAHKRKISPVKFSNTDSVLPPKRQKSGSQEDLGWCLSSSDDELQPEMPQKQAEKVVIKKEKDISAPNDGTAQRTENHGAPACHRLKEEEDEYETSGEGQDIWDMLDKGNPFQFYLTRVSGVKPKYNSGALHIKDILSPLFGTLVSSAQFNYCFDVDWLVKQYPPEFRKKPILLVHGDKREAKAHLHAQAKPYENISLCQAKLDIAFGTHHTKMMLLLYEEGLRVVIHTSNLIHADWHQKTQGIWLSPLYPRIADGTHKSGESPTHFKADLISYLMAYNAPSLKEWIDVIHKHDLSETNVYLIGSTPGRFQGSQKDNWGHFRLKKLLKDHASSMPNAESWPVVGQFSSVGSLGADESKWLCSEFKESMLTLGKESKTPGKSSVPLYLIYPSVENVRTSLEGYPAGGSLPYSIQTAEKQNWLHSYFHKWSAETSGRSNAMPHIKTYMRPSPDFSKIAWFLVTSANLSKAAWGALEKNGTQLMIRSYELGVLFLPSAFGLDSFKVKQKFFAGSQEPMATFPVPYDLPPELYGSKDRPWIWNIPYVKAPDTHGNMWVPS
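Here, a 5' biotin and 3' phosphotyrosine-FITC DNA oligonucleotide reports Tdp1 activity: intact substrate bridges AlphaScreen beads, while cleavage leaves a 3' phosphate and drops signal. All incubations at room temperature.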
DT40 TDP1 no CPT: qHTS for Inhibitors of human tyrosyl-DNA phosphodiesterase 1 (TDP1): qHTS in cells in absence of CPT; DT40 Tdp1-/- hTDP1 cells, no CPT, ATP luminescence, 48 h; Potency, µM (series often up to 46.2 µM), for inactives: top-dose activity change, negative = growth inhibition, hits mostly inhibitors; actives 15% (n = 420,000); AID 686978, 2013; further: potency means the concentration at half of the fitted maximal effect; nearly all actives have a fitted effect of over 55% in size
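Camptothecin absent (DMSO only). Human TDP1-complemented DT40 knockout cells, 400 cells/well, 37 °C for minimum 48 hr; ATP measured via CellTiter-Glo, 30 min dark incubation, luminescence.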
TDP1 cell CPT: growth inhibition of DT40 Tdp1-/-;hTDP1 cells with camptothecin (screen for TDP1 inhibitors). chicken DT40 Tdp1-/-;hTDP1 cells + 20 nM CPT, ATP luminescence, 48 h. Potency, µM (highest dose often 46.2 µM), for the others: top-dose activity change, negative = growth inhibition, actives largely listed as inhibitors. actives 12% (n = 420,000). AID 686979; further: potency means the concentration at half of the fitted maximal effect; nearly all actives have a fitted effect of over 55% in size
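Cell growth measured by CellTiter-Glo luminescence after a minimum 48 h, 37 C compound exposure with 20 nM CPT in Tdp1-knockout DT40 cells stably expressing hTDP1, seeded 400/well; qHTS titration format.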
CtBP-E1A blk: inhibitors of CtBP/E1A interaction | AlphaScreen GST-E1A/His-CtBP binding, 1536-well; stronger effect = lower value | activity change, % (test concentration not listed) | AID 651724 | actives 0.49% (n = 340,000); in the data active means activity change below about -65%; inconclusive means mostly about -30% to -63%
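Homogeneous bead-based format: GST-tagged E1A captured on glutathione donor beads, His-tagged CtBP on nickel acceptor beads; compounds precede bead addition by 2 h at 37 °C.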
Six1-Eya2 inh: blocks human Six1 binding to Eya2; Q15475+O00167; AlphaScreen GST-Six1/His-Eya2 binding, biochemical; stronger effect = lower value; activity change, % (concentration not given with the values); actives 0.56% (n = 360,000); AID 651725; in the data active means activity change below about -65%; inconclusive means mostly about -30% to -63%
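GST-Six1 + His-Eya2 (5X stock: 250/500 nM); Tris pH 8.0, 300 mM NaCl, 0.05% BSA, 0.02% Tween 20; GSH donor/Ni acceptor beads; 1 h 37 °C dark; AlphaScreen readout.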
Active calls of the source: *; ? = inconclusive; nt = no result shown; [ ] = another dose, or the depositor's remark. A selection: hits, their analogues and other compounds. The true share with any hit is near 18%. Unless noted, the call rests on the fitted dose curve; in most records, active means well fitted curve in the direction sought with a large enough effect; inconclusive means small, poorly fitted or top-dose-only effect, or another doubt; inactive means no such curve, though single readings can be large; an effect the other way counts as inactive or inconclusive. On the % scale 0 is the no-effect control and ±100 the full control effect.

SMILES	IL-1B inflam inh	TDP1 inh	DT40 TDP1 no CPT	TDP1 cell CPT	CtBP-E1A blk	Six1-Eya2 inh
CCN1/C(=C/c2ccc3ccccc3[n+]2CC)C=Cc2ccccc21	-55.3*	5.1%	1.46µM*	1.64µM*	?	-70.4*
O=C(/C=C/c1ccc(Br)cc1)c1ccco1	-108.3*	3.5%	16.4µM*	7.31µM*	5.6	11.4
CC1(C(=O)NS(=O)(=O)c2cccc(F)c2)CCN1C(=O)Cc1ccccc1Cl (stereo not drawn)	26.2	nt	-1.1%	19.5%	-0.7	7.2
O=[N+]([O-])c1cc(-c2csc(NC(CO)c3nc4ccccc4n3CCOCCO)n2)ccc1Cl (stereo not drawn)	0.0	nt	18.4µM*	?	-10.5	-12.1
COc1ccc(NC(=O)C2Cc3c(-c4ccccc4)ccnc3O2)cc1OC (stereo not drawn)	?	nt	4.61µM*	?	-23.2	-5.9
COc1cc(CN2CCN(Cc3ccc(C)cc3)C(CCO)C2)cc(OC)c1O (stereo not drawn)	1.4	7.2%	?	20.6µM*	-0.1	3.4
O=S1(=O)c2ccc(Br)cc2N2CCC[C@@H]2CN1C1CC1	19.5	nt	?	?	-13.7	1.8
COc1cc2c(c(OC)c1OC)C(c1ccc(O)cc1)CC(=O)O2 (stereo not drawn)	19.2	-0.3%[56.1 µM]	-18.8%	-6.5%	3.9	1.4
COc1ccc(C)cc1NC(=O)c1sc2ncnc(N3CCN(c4ccccn4)CC3)c2c1C	-6.1	0.9%	18.4µM*	16.4µM*	-6.8	0.0
COc1ccccc1CNCc1cccc(Oc2ccccc2)c1	-82.8*	-8.4%	?	?	9.6	11.8
Cc1cc(C(=O)COC(=O)C2=COCCO2)c(C)n1-c1cccc(F)c1	0.0	6.3%	?	?	-14.9	-16.5
CCN(CC)CCCNC(=O)C1CCC(CNS(=O)(=O)c2c(C)cc(C)cc2C)CC1 (stereo not drawn)	-1.3	nt	-13.6%	?	-1.7	2.4
CCC(C)NC(=O)Cn1c(=O)n(-c2ccc(C)cc2)c(=O)c2ccccc21 (stereo not drawn)	nt	-0.9%	1.0%	-4.1%	nt	nt
COc1cccc(OCc2cc(C(=O)N3CCN(c4ccccc4O)CC3)no2)c1	0.0	6.4%	13µM*	16.4µM*	-3.6	-6.2
CCN(CC)c1ccc(/C=N/NC(=O)c2cc(C)nc3ccccc23)cc1	-20.1	nt	?	1.7%	-8.5	-26.3
O=C(Nc1cccc(NC(=O)c2ccccc2Cl)c1)c1cccc(Br)c1	nt	0.4%[12.3 µM]	?	?	nt	nt
CN(C)c1ccc(/C=C/c2ccc3cc(N(C)C)ccc3n2)cc1	nt	nt	?	12.6µM*	nt	nt
Brc1cc2c(cc1Br)OCCOCCOCCOCCO2	0.0	-1.3%	10.3µM*	14.6µM*	-0.7	7.9
COc1cccc(/C=N/Nc2nc(N3CCCC3)nc(N3CCCC3)n2)c1O	-100.3*	8.6%	20.6µM*	?	8.0	-5.9
CCOc1cc(/C=C/c2cc(C(=O)O)c3ccccc3n2)ccc1O	0.0	-5.5%	-8.4%	-3.3%	-5.0	3.4
CCCCOc1cc(CC2CNC(=O)N2)ccc1OC (stereo not drawn)	-12.4	13.7%[56.1 µM]	?	?	0.5	0.4
CSCCC(NS(=O)(=O)c1ccc2c(c1)oc(=O)n2C)C(=O)N1CCN(c2ccc(C(C)=O)cc2)CC1 (stereo not drawn)	nt	-0.9%	-23.1%	-20.5%	nt	nt
O=C(C[N+]12CN3CN(CN(C3)C1)C2)c1ccc(O)c(O)c1	nt	nt	?	10µM*	nt	nt
N#CC1=C(SCC(=O)NC2CCCCC2)NC(=O)CC1c1ccco1 (stereo not drawn)	-3.8	2.6%	-16.9%	?	0.0	23.2
CCOc1c(Cl)cc(/C=N/NC(N)=S)cc1OC	154.8	4.5%	23.1µM*	?	0.5	-6.1
SMILES	IL-1B inflam inh	TDP1 inh	DT40 TDP1 no CPT	TDP1 cell CPT	CtBP-E1A blk	Six1-Eya2 inh
Cc1sc2ncnc(SCC(=O)NC3CC3)c2c1C	0.0	-2.2%	3.3%	-8.8%	18.1	0.6
Cc1cc(C(=O)N/N=C/c2ccc(OC(=O)c3ccccc3Br)cc2)n[nH]1	-9.1	-1.2%	?	?	3.5	-0.8
Cc1cccc(C)c1OCC(=O)N1CCC(c2nc3ccccc3o2)CC1	nt	0.5%	?	?	nt	nt
CCc1ccccc1N(CC(=O)NC(C)C)C(=O)CCC(=O)Nc1nccs1	?	4.4%	-2.5%	-20.0%	-1.0	-3.6
COc1ccc(NC(=O)Cn2c(SCc3c(F)cccc3Cl)nc3ccncc32)cc1OC	nt	-2.5%	-19.8%	-25.7%	nt	nt
CN(CC(=O)Nc1cccc(F)c1)CC(=O)N1CCCCC1	8.4	-0.9%	6.0%	0.5%	-1.5	1.4
Cc1[nH]c2ccccc2c1/C=N/Nc1nc(Nc2ccccc2)nc(N2CCOCC2)n1	-79.9*	9.6%	6.51µM*	8.2µM*	-19.5	-11.7
Cc1ccc(NC(=O)CSc2nnc(-c3cc4occc4n3C)n2-c2ccccc2C)c(C)c1	nt	0.0%	18.4µM*	?	nt	nt
COc1ccccc1-n1c2nc3ccccc3nc2c2c(=O)n(-c3cc(C)cc(C)c3)cnc21	-94.6*	1.2%	?	3.66µM*	-14.1	0.0
CC(Sc1nccn1C)C(=O)c1ccc(Br)cc1 (stereo not drawn)	-1.0	9.2%	?	-8.6%	0.4	2.3
CSc1ccc(CCNC(=O)c2c(C)oc3ncn(C)c(=O)c23)cc1	nt	4.2%	18.4µM*	?	nt	nt
O=C(Cn1cnc2cc([N+](=O)[O-])ccc2c1=O)Nc1cccc(S(=O)(=O)N2CCCCC2)c1	-54.6*	nt	?	?	?	-29.6
Cc1cc(/C=C(\C#N)C(=O)Nc2ccc(F)cc2)c(C)n1-c1ccc(N2CCOCC2)c([N+](=O)[O-])c1	-12.8	9.8%	11.6µM*	8.2µM*	-4.3	-4.8
